# About 83,000 compounds went through this panel and 20% of them were active in at least one assay; those are over-represented in the sample as a whole.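 Testing used 96-well plates and a 48-hour single-concentration exposure. Example: -40 means 40% of the starting cells died.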 Unmarked numbers belong to inactive results. Activity calls are given as the source filed them. The calls were made as follows: active = growth percent below 10; inactive = the rest.
# What was measured:
# Assay in all cases: NCI-60 one-dose screen, 48 h (100 = growth as untreated, 0 = no growth, -100 = all killed)
# Conditions in all cases: 10 µM unless noted
# NCI-H23 lung = system: NCI-H23 lung
# NCI-H226 lung = system: NCI-H226 lung
# NCI-H322M lung = system: NCI-H322M lung
# HOP-62 NSCLC = system: HOP-62 NSCLC
# NCI-H460 lung = system: NCI-H460 lung
# HOP-92 NSCLC = system: HOP-92 NSCLC
# NCI-H522 lung = system: NCI-H522 lung
# A549/ATCC NSCLC = system: A549/ATCC NSCLC
# 786-0 renal = system: 786-0 renal
# COLO 205 colon = system: COLO 205 colon
SMILES,growth (NCI-H23 lung),growth (NCI-H226 lung),growth (NCI-H322M lung),growth (HOP-62 NSCLC),growth (NCI-H460 lung),growth (HOP-92 NSCLC),growth (NCI-H522 lung),growth (A549/ATCC NSCLC),growth (786-0 renal),growth (COLO 205 colon)
CC(C)(C)n1cc(-c2ccnc(NCCCNS(=O)(=O)c3cccc(F)c3)c2)c(-c2cccc(O)c2)n1,66.5%,60.9%,58.6%,73.8%,19.6%,79.5%,47.6%,42.5%,29.5%,8.99% (active)
CCOC(=O)NNC(=S)Nc1ccccc1,99.5%,103%,102%,102%,108%,93.5%,100%,96.3%,103%,131%
COc1ccc2c(c1)C(c1cc(OC)c3c(c1)OCO3)C1=C(COC1=O)N2 (stereo not given),38.2%,27.5%,51.4%,36.5%,6.63% (active),26.9%,-38.5% (active),14.7%,29.5%,-22.6% (active)
Clc1cccc(-c2cc(-c3ccc4c(c3)OCCO4)[nH]n2)c1,40% [25 µM],34.8% [25 µM],37.2% [25 µM],26.6% [25 µM],12.1% [25 µM],55.4% [25 µM],0.794% [25 µM] (active),41.2% [25 µM],56.8% [25 µM],11.9% [25 µM]
COc1cc(-c2nc(N=Nc3c(O)[nH]c4ccc(Br)cc34)[nH]c(=O)c2C#N)cc(OC)c1OC,102%,84.1%,99.4%,105%,104%,92.8%,84.9%,99.4%,99.8%,114%
O=[N+]([O-])c1cnc(Sc2ccncn2)s1,77%,110%,99.1%,92%,97.3%,-64.9% (active),-79.1% (active),95.9%,93.1%,-77.4% (active)
O=C(c1c[nH]c(=O)c(-c2ccccc2)c1)c1ccccc1O,91.7%,88.7%,82.7%,86.3%,96.1%,70.2%,87.2%,93.5%,88.2%,98.1%
N/C(=N\S(=O)(=O)c1ccccc1)Nc1nc2ccccc2s1,87.9%,76.7%,91.1%,86.3%,107%,76.2%,73.2%,95.9%,95.4%,96.4%
O=C(/C=C/c1cc(-c2ccc3c(c2)OCO3)n[nH]1)c1ccc2c(c1)OCO2,94.6%,89.4%,86.6%,96.9%,97.5%,77.7%,72%,90.7%,99.2%,97.7%
C=C1c2nc3ccccc3n2C=C(c2ccc(Cl)cc2)N1Cc1ccccc1,73.4%,76.9%,96%,106%,88.2%,73.6%,66.3%,70.6%,89.5%,105%
O=C(Nc1ccc2c(c1)OCCO2)C(=O)c1c[nH]c2ccccc12,24.5%,82.7%,54.3%,42.9%,8.62% (active),1.01% (active),-40.4% (active),47.7%,59.7%,10.2%
Cc1cc(N/N=C/c2nc(-c3ccc(Br)cc3)oc2C)c2cc(Br)ccc2n1,103%,113%,82.8%,105%,-13.1% (active),78.8%,48%,32.8%,29.2%,99.7%
C[n+]1c(/C=C/c2c(O)ccc3ccccc23)ccc2ccccc21,37.2%,47.5%,42.9%,54.8%,9.44% (active),-10.2% (active),-6.6% (active),51.3%,49.2%,25.3%
N/C(=N\C(N)=N\c1nc2ccccc2s1)c1ccncc1,77.7%,76.1%,96%,60.7%,94%,65.2%,2.64% (active),89.3%,73.9%,64.3%
O=C(NNC(=O)N1c2ccccc2C=Cc2ccccc21)c1ccc2ccccc2c1,98.4%,95.5%,99%,99.1%,100%,81.4%,85.9%,95.7%,96.1%,101%
Oc1ccccc1/C=N/NC(=S)NC1CC2C=CC1C2 (stereo not given),56.3%,107%,83.1%,85.6%,16.6%,82.4%,60.3%,69.9%,83.4%,108%
CC(NNC(C)c1ccccc1)c1ccccc1 (stereo not given),103%,98.8%,122%,105%,106%,96.4%,93.9%,104%,109%,105%
C=C[C@@H]1C[C@H](O)Cc2ccccc2N1,104%,111%,125%,99.2%,107%,137%,121%,95.4%,112%,117%
O=[N+]([O-])c1ccc(Sc2ncccn2)c([N+](=O)[O-])c1,53.5%,96.3%,97.7%,94.6%,95.4%,18%,-50.1% (active),67.9%,61.3%,21%
COc1cc2c(cc1O)CCN1C[C@@H](CC(C)C)[C@@H](O)C[C@@H]21,99.9%,96.6%,105%,93.5%,116%,63.8%,93.6%,107%,92%,127%
CN(C)c1nc2c(N)ncnc2n1C1OC(CO)C(O)C1O (stereo not given),110%,104%,122%,103%,121%,98.1%,108%,106%,99.2%,108%
CCCCCCCC/C=C/CCCCCCCC1=NC(C)(C)CN1C(C)(C)CO,44.7%,86.2%,58.5%,30.6%,-86.4% (active),20.3%,13%,30.8%,60.3%,-86.3% (active)
Cc1ccc(S(=O)(=O)n2cc(C(=O)C(=O)Nc3ccncc3)c3ccccc32)cc1,36.4%,64.2%,94.7%,33.4%,80.4%,38.5%,1.71% (active),73.5%,29.5%,107%
CNC(=S)NNC(=O)C1CC1,97.9%,109%,121%,106%,115%,96%,108%,99.2%,97.2%,113%
CSc1nc2c(c(=O)[nH]1)C(c1ccc(C)cc1)C=C(C(=O)O)N2 (stereo not given),98.9%,104%,101%,107%,106%,122%,108%,106%,104%,126%

# — PubChem BioAssay (NCI)
